High-throughput results as filed in PubChem BioAssay.
Only some compounds are listed: those with a hit (about 12% of all), similar ones and a draw of the others.
HP1b binding inh – blocks HP1-beta chromodomain binding to methylated histone tails; P83916; AlphaScreen HP1-beta / biotin-H3K9me3 peptide binding; Potency, µM (highest dose often 114 µM), most hits filed as inhibitors; 390,000 compounds, 0.56% hits; AID 540317; note: nearly all actives have a fitted effect of over 70% in size
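AlphaScreen: HP1-beta (50 nM) preformed 30 min with biotin-H3(1-18)K9me3 peptide (50 nM) in PBS pH 7.4, 0.01% Tween-20. Compound added for 30 min at RT, then streptavidin donor/nickel chelate acceptor beads (10 ug/mL) for 30 min.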
Sfp inh – blocks B. subtilis Sfp PPTase activity; Potency, µM, usual class: inhibitors; Q9F4F7; AID 1490; 310,000 compounds, 3.5% hits; Biochemical Sfp PPTase activity, qHTS;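 note: the enzyme is Sfp with the accession as filed and its product quenches rhodamine fluorescence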
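With Hepes-Na pH 7.6 buffer containing 10 mM MgCl2, Sfp (15 nM) modified BHQ-2-YbbR (12.5 uM) using rhodamine-CoA (5 uM). Two reads 30 minutes apart at 525/598 nm yielded each well's rate.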
L3MBTL1 inh – blocks human L3MBTL1 | Q9Y468 | AlphaScreen L3MBTL1–H3K9me1 peptide binding | Potency, µM (titrated, usually from 57.1 µM), most hits filed as inhibitors | 230,000 compounds, 0.66% hits | AID 485360; note: nearly all actives have a fitted effect of over 60% in size
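First, the protein-peptide complex forms for 30 min at room temperature (L3MBTL1 50 nM, biotinylated H3K9me1 peptide 75 nM). Next, compounds are pin-transferred and incubated 30 min. Finally, AlphaScreen beads are added and read after 30 min.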
G9a block – blocks human histone lysine methyltransferase G9a. Potency, µM (highest dose often 102 µM), usual class: inhibitors. Q96KQ7. 350,000 compounds, 8.8% hits. G9a H3K9 monomethylation, AlphaScreen, 2 h; note: nearly all actives have a fitted effect of over 75% in size
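G9a (20 nM) preincubated 15 min RT with compounds, then 500 nM biotinylated H3K9 peptide and 20 uM SAM added; 2 h RT reaction. Monomethyl-H3K9 product detected by AlphaScreen with anti-H3K9me1 antibody, streptavidin donor and anti-rabbit IgG acceptor beads.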
JMJD2A Tudor – inhibitors of human JMJD2A Tudor domain; 390,000 compounds, 4.4% hits; O75164; Potency, µM (highest dose often 114 µM), usual class: inhibitors; AlphaScreen JMJD2A-Tudor / H3K4me3 peptide binding; note: nearly all actives have a fitted effect of over 50% in size
Target sequence (O75164 whole entry, looked up, the tested form may be a part): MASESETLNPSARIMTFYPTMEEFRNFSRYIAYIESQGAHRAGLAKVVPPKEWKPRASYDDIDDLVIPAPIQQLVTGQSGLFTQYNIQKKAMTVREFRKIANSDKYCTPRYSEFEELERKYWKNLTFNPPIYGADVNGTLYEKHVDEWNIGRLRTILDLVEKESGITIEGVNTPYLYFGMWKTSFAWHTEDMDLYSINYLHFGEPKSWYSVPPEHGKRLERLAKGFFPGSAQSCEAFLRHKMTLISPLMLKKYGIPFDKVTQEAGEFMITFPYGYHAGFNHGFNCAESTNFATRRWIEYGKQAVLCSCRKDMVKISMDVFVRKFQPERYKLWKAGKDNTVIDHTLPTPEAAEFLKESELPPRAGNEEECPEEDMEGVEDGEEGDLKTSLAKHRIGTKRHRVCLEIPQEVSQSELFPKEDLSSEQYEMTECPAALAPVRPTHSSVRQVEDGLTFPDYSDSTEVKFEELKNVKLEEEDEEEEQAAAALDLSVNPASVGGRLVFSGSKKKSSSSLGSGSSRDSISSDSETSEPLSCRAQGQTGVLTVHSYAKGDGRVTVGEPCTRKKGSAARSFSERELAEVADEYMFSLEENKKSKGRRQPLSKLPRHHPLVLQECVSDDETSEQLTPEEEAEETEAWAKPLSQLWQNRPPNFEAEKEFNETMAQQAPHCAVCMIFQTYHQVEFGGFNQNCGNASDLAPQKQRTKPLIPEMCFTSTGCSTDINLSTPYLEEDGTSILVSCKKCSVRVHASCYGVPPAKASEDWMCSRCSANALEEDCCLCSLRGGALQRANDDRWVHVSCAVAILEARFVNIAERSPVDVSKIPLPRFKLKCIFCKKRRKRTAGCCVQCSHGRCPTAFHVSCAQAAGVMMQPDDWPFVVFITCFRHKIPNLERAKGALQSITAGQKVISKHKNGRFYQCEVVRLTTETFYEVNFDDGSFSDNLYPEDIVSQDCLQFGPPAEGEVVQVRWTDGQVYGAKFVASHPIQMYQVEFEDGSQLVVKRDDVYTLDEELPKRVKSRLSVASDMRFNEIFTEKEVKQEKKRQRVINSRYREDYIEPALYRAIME
BAZ2B block – inhibitors of human BAZ2B bromodomain; AlphaScreen BAZ2B-H3K14Ac peptide displacement; Potency, µM (highest dose often 114 µM), most hits filed as inhibitors; 360,000 compounds, 4.4% hits; note: nearly all actives have a fitted effect of over 60% in size
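BAZ2B 50 nM plus b-H3(5-23)K14Ac 50 nM, PBS pH 7.4/0.01% Tween-20, 30 min RT; compound added (max 110 uM), 30 min RT; streptavidin donor/Ni-chelate acceptor beads 10 ug/mL final, 20 min dark; AlphaScreen read.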
Numbers stand for hits; . = inactive; ? = inconclusive; / = no result shown; [ ] = another dose, or the depositor's remark. Calls come from the whole dose curve; as a rule, active = well fitted curve in the direction sought with a large enough effect; inconclusive = small, poorly fitted or top-dose-only effect, or another doubt; inactive = no such curve, though single readings can be large; an effect the other way counts as inactive or inconclusive.

SMILES	HP1b binding inh	Sfp inh	L3MBTL1 inh	G9a block	JMJD2A Tudor	BAZ2B block
CCOC(=O)C1CCCN(Cc2nc(N)nc(Nc3ccc(Cl)cc3)n2)C1 (stereo not drawn)	.	.	/	?	.[11.4 µM]	50µM
COC(=O)c1ccc(N2C(=O)CC(N3CCOCC3)C2=O)cc1 (stereo not drawn)	.	.	.	79.4µM	.	.
O=c1c(-n2cncn2)c[nH]n1-c1cccc(Cl)n1	?	56µM	/	?	50µM	50µM
COc1ccccc1-c1cncnc1NCc1cnc(C)cn1	/	79.4µM	/	.[0.501 µM]	/	/
COc1cc(-n2ccnc2SC)c(Cl)cc1Cl	22µM	.	.	.	.[11.4 µM]	13µM
CC1CN(CCOc2ccccc2C(C)C)CC(C)O1 (stereo not drawn)	?	?	.	10µM	22µM	?
O=C(N/N=C/c1ccc([N+](=O)[O-])cc1)c1cc(C2CC2)[nH]n1	.	.	/	79µM	.	.
Cc1c(Cl)cccc1NS(=O)(=O)c1cc2c(cc1Cl)CCC(=O)N2	/	/	/	/	.	/
Cc1nc2scc(-c3ccccc3)c2c(=O)n1N=C1C=CC(=O)C=C1	8.91µM	.	.	.	3.16µM	.
CCOc1ccc(S(=O)(=O)NCC(c2ccco2)S(=O)(=O)c2ccc(C)cc2)cc1 (stereo not drawn)	.	/	/	.	.	.
CC(C)CNC(=O)COC(=O)c1c2c(nc3ccccc13)CCC2	.	.	/	?	.	56µM
CCc1noc(C)c1C(=O)OCC(=O)N(C)c1c(N)n(Cc2ccccc2)c(=O)[nH]c1=O	.	/	.	50µM	.	.
CC(C)OCCCNC(=O)c1sc(=S)n(C)c1N	?	50.1µM	.	14.1µM	.	.
COc1ccc(-c2nc3cnc(OC)nc3n(CCc3ccccc3)c2=O)cc1	/	.	/	.[0.501 µM]	/	/
O=C(CCc1nc2sc3c(c2c(=O)[nH]1)CCCC3)N1CCN(c2ccccc2)CC1	.	/	.	.[0.501 µM]	.	56µM
CN(Cc1nccs1)C(=O)c1ccc(OC2CCN(Cc3ccccn3)CC2)cc1	.	.	/	/	.	.
COc1ccccc1N1CCN(C(=O)CSc2ncccc2-c2nc3ccccc3[nH]2)CC1	.	.	/	45µM	.	.
COc1cc(N)c(Cl)cc1C(=O)N[C@H]1CCN(CCCOc2ccc(F)cc2)C[C@@H]1OC	/	.	/	/	/	/
O=[N+]([O-])CC(c1ccccc1)c1c[nH]c2ccccc12 (stereo not drawn)	.	/	/	/	.	/
Cn1c(=O)c2[nH]c(-c3ccccc3)c(O)c2n(C)c1=O	.	14µM	.	2.2µM	.	.
Cc1ccc(CC(Cc2nc3ccccc3[nH]2)c2nc3ccccc3[nH]2)cc1 (stereo not drawn)	/	.	/	/	/	/
CN(C)C(=O)CSc1nc(SCC(=O)N(C)C)n(-c2ccccc2)n1	.	.	.	.	.	.
CCC[C@@H]1C[C@@]1(CCC)C(NC(=O)c1cccs1)c1ccc(Cl)cc1 (stereo partly drawn)	/	.	/	/	/	/
Cc1cc2c(c(=O)o1)C(C1C=CCCC1)C(C#N)=C(N)O2 (stereo not drawn)	.	.	/	?	.	.
CCc1ccc(OC(C)C(=O)Nc2c(C(=O)c3ccccc3)oc3ccccc23)cc1 (stereo not drawn)	.	/	/	.	.	.
SMILES	HP1b binding inh	Sfp inh	L3MBTL1 inh	G9a block	JMJD2A Tudor	BAZ2B block
Cn1c(SCC(=O)NC2CCCC2)nnc1-c1ccccn1	.	.	/	/	.	?
Cc1ccc(NS(=O)(=O)c2ccc(NC(=O)c3ccccc3C(=O)O)cc2)cc1C	.	/	/	/	.	/
CC(Oc1cccc(Cl)c1)C(=O)N(C)CC(=O)Nc1ccc(N2CCOCC2)cc1 (stereo not drawn)	.	/	.	39.8µM	.	.
CC(=O)N1CCN(c2ccccc2NC(=O)COc2ccc(Br)cc2)CC1	.	.	.	.[12.7 µM]	.	.
CC(C)(C)C(=O)N1CCN(c2nc3c(F)cccc3s2)CC1	.	/	/	.	.	.
Cc1noc(NS(=O)(=O)c2ccc(NC(=O)CC34CC5CC(CC(Br)(C5)C3)C4)cc2)c1C	.	.	.	71µM	.	.
O=C(Nc1ccc(F)cc1)c1cccc(N2C(=O)C3C4CCC(C4)C3C2=O)c1 (stereo not drawn)	.	.	.	3.2µM	.	.
O=C(NC(NNc1ccc([N+](=O)[O-])cc1)(C(F)(F)F)C(F)(F)F)c1ccc(F)cc1	?	.	.	13µM	?	?
CCn1c(=O)cc(SCC(=O)NCc2ccc(OC)cc2OC)c2ccccc21	.	/	/	.	.	.
O=C(Cc1ccc(S(=O)(=O)N2CCOCC2)s1)Nc1ccccc1N1CCCC1	.	?	/	/	.	?
CCCc1cc(=O)oc2cc(C)c(CN3CCCC3)c(O)c12	.	?	8.91µM	89.1µM	50.1µM	12.6µM
COc1ccc(-c2cn[nH]c2-c2ccc(OCc3ccc([N+](=O)[O-])cc3)cc2O)cc1OC	.	.	/	.[12.7 µM]	?	.
COc1ccc(OCC(=O)N/N=C/c2ccc(OC)c(OC)c2C(=O)O)cc1	.	.	.	.	.	.
O=C(CSc1cn(CCNC(=O)c2ccccc2)c2ccccc12)NCc1ccco1	.	?	/	39.8µM	?	?
Cc1ccc(NC(=S)NC(=O)C2CCCC2)cc1C	.	.	/	35µM	.	.
O=C(O)COc1ccccc1/C=N/Nc1ccc(S(=O)(=O)Nc2ccc(Cl)cc2)cc1[N+](=O)[O-]	?	.	.	35µM	?	35µM
Cc1ccc(/C=N/NC(=S)NC2CCS(=O)(=O)C2)cc1 (stereo not drawn)	.	?	.	.	.	.
CSc1nnc2c(n1)OC(c1cccc(O)c1Cl)Nc1ccccc1-2 (stereo not drawn)	.	/	/	.	.	.
COc1ccc(NS(=O)(=O)c2ccc3oc(SC)nc3c2)cc1	?	50µM	/	40µM	.	.
CCNc1ncc2nc(-c3ccc(Cl)cc3)c(=O)n(-c3ccc(OC)cc3)c2n1	/	.	/	.[0.501 µM]	/	/
O=C(c1ccc(Cl)c(S(=O)(=O)N2CCCCC2)c1)N1CCN(c2ccccc2)CC1	.	.	/	.	.	.
O=C(Nc1ccccc1N1CCCC1)C1CCN(C(=O)c2ccc(F)cc2)CC1	.	/	.	50.1µM	.	.
O=C(NCCc1c[nH]c2ccccc12)c1cc([N+](=O)[O-])cc([N+](=O)[O-])c1	.	.	/	10µM	.	.
CCN1CCCc2cc(CN(CCN3CCOCC3)C(=S)Nc3ccccc3OC)ccc21	.	.	.	25.1µM	39.8µM	39.8µM
CCCC(=O)NC(=S)Nc1nc(-c2ccc(OC)cc2)cs1	.	.	.	.	.	.
SMILES	HP1b binding inh	Sfp inh	L3MBTL1 inh	G9a block	JMJD2A Tudor	BAZ2B block
COCCn1c(C)cc(C(=O)CSc2nc(C)c(C)c(C)n2)c1C	.	40µM	/	28µM	?	?
Cc1cccc(N2CCN(C(=O)c3csc4ccccc34)CC2C)c1 (stereo not drawn)	.	.	.	50.1µM	?	?
O=C(O)c1cccc(S(=O)(=O)Nc2cc(Cl)ccc2Cl)c1	.	.	.	.	.	.
O=C(CCNc1ccc(Cc2ccncc2)cc1)c1ccc([N+](=O)[O-])cc1	?	.	?	.	22µM	?
CCOC(=O)C(N)CSC1CC(=O)N(c2ccc(OCC)cc2)C1=O (stereo not drawn)	.	.	.	?	.	.
O=C1CC(/C=C/c2ccccn2)=Nc2ccccc2N1	.	.	/	45µM	45µM	?
Cc1nc2cc(NCc3ccccc3O)ccc2n1Cc1ccccc1	?	.	.	/	31.6µM	20µM
